Compounds without any hit were thinned out: in the full panel of roughly 79,000, 15% have a hit. Rule as the data show it: active = growth inhibition above about 70%; inactive = the rest.
What was measured:
[1] = NCI Yeast Anticancer Drug Screen. Data for the rad50 strain (AID 155);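 also: 0% = growth of vehicle-only cultures of the same strain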; conditions: S. cerevisiae rad50 strain growth inhibition; at 50.0 µM; stronger effect = higher value
Procedure, shortened: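 Cells are treated with compound, grown, and their growth is then scored against vehicle-only cultures of the same repair-deficient yeast strain.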

[2] = NCI Yeast Anticancer Drug Screen. Data for the mec2-1 strain (AID 157); conditions: S. cerevisiae mec2-1 strain, at 50.0 µM, stronger effect = higher value
Procedure, shortened: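 Using mec2-1 yeast: add compound, measure growth, express inhibition versus vehicle-treated cultures.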

[3] = NCI Yeast Anticancer Drug Screen. Data for the sgs1 mgt1 strain (AID 161);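 also: 0% = growth of cultures given vehicle only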; conditions: S. cerevisiae sgs1 mgt1 strain, at 50.0 µM, stronger effect = higher value
Procedure, shortened: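 Growth of a repair-deficient yeast mutant was monitored after compound treatment and expressed as inhibition relative to vehicle-treated cultures.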

[4] = NCI Yeast Anticancer Drug Screen. Data for the cln2 rad14 strain (AID 165);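 also: 0% = growth equal to vehicle treated cultures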; conditions: S. cerevisiae cln2 rad14 strain, at 50.0 µM, stronger effect = higher value
Procedure, shortened: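 Yeast strain cln2 rad14, bearing defects in cell cycle control and DNA repair, serves as the test system; values reflect growth inhibition compared with vehicle.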

[5] = NCI Yeast Anticancer Drug Screen. Data for the bub3 strain (AID 167); conditions: S. cerevisiae bub3 mutant strain, at 50.0 µM, stronger effect = higher value
Procedure, shortened: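 Part of a panel of yeast mutants defective in DNA damage repair or cell cycle regulation. Each strain is grown with compound, and inhibition is calculated relative to solvent-treated cultures.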

[6] = NCI Yeast Anticancer Drug Screen. Data for the mlh1 rad18 strain (AID 175); conditions: S. cerevisiae mlh1 rad18 strain growth inhibition; at 50.0 µM; stronger effect = higher value
Procedure, shortened: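 Steps: expose repair-defective yeast to compound; measure growth; express inhibition against vehicle-treated controls.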

Measured: growth inhibition

C[N+]1(C)CCCC(OC(=O)C(O)(c2ccccc2)c2ccccc2)C1 (stereo unspecified)
inactive: [1] 38% | [2] 10.1% | [3] 15.6% | [4] -18.9% | [5] 13.6% | [6] 27.7%

CN(C)Cc1cc(N=Nc2c(Cl)cccc2Cl)ccc1O
inactive: [1] 14.4% | [2] 19.8% | [3] 8.35% | [4] 1.95% | [5] 28% | [6] 18.4%

S=C1NCC(c2ccccc2)CN1
inactive: [1] 0.5% | [2] 1.65% | [3] -2.55% | [4] 19.9% | [5] -7.95% | [6] -5.9%

COc1ccc(OC)c(NC(=O)SC(C)C)c1
inactive: [1] -5.3% | [2] -21.8% | [3] -9.45% | [4] 0.15% | [5] 18.2% | [6] -3.65%

OC12CCCCCC1(N1CCOCC1)c1ccccc12 (stereo unspecified)
inactive: [1] -8.2% | [2] -11.7% | [3] -29.7% | [4] -21.1% | [5] -37.2% | [6] -24.3%

O=c1[nH]cc(COCCO)c(=O)[nH]1
inactive: [1] -20.1% | [2] -2.8% | [3] -19.4% | [4] 7.4% | [5] -18% | [6] 7.2%

Cc1ccc2occ(/C=N/NC(N)=S)c(=O)c2c1
inactive: [1] -11.4% | [2] -2.7% | [3] 12.3% | [4] 0.6% | [5] 1.2% | [6] 0.8%

CCn1nnc2c(C(N)=O)ncn2c1=O
inactive: [1] 0.6% | [2] -38.7% | [3] -44.1% | [4] 14.1% | [5] -14.8% | [6] -16.6%

CCOC(C)C(=O)C=O (stereo unspecified)
inactive: [1] -17.9% | [2] -13.6% | [3] -17.2% | [4] -4.55% | [5] -13.4% | [6] -8.4%

O=c1oc(-c2ccccc2)nc2c1CCCS2
inactive: [1] -1.2% | [2] -0.95% | [3] -5.65% | [4] 1.85% | [5] -8.25% | [6] -3.05%

CCOCCOC(=O)c1ccc(C(N)=NC2CCCCC2)cc1
inactive: [1] 0.05% | [2] -2.4% | [3] 3.75% | [4] -4.1% | [5] 0.1% | [6] -1.4%

CC1(C)N=C(/C(Cl)=[N+](/[O-])C(=O)c2ccc(Cl)cc2)C(C)(C)N1O
inactive: [1] -21.1% | [2] -26.9% | [3] -24.1% | [4] -7.3% | [5] -38.6% | [6] -8.4%

CC(=O)ON=C(C1CC1)C1CC1
inactive: [1] -6% | [2] 3.5% | [3] -6.4% | [4] 4.3% | [5] -13% | [6] -3.3%

C#CCN(C(=O)C(F)(F)F)C(/C=C\C(=O)OC)(C(=O)OCC)C(=O)OCC
inactive: [1] -10.3% | [2] -24.9% | [3] -0.45% | [4] -4.5% | [5] -17.2% | [6] -2.55%

COC(=O)C(=O)C(C(=O)c1cccc2ccccc12)c1nc2n(c1O)C(=N)N=N2 (stereo unspecified)
inactive: [1] 18.4% | [2] 4.45% | [3] 11.6% | [4] -4.9% | [5] -2.75% | [6] 0.8%

CNC(=O)O[C@H]1C(=O)O[C@@H]2C[C@H]3C(C)=C(O)C(=O)C[C@]3(C)[C@H]3[C@@H](O)[C@H](O)[C@@]4(C(=O)OC)OC[C@]32[C@@H]14
inactive: [1] 24.9% | [2] 16.4% | [3] 1.95% | [4] 7.3% | [5] 14.9% | [6] 16.9%

CCOc1ccc(Nc2ccc3c(O)cc(S(=O)(=O)O)cc3c2)cc1
inactive: [1] 0.9% | [2] -7.35% | [3] -5.75% | [4] -20.4% | [5] 38.5% | [6] 12.8%

CCCC(=O)N[C@H]1C[C@H]2CC[C@@]1(C)C2(C)C
inactive: [1] -31.6% | [2] -27.4% | [3] -15.1% | [4] 11.2% | [5] 10.3% | [6] -1.75%

O=C(O)c1ccccc1C(=O)c1ccc(F)c2ccccc12
inactive: [1] 11% | [2] 26.9% | [3] 18.6% | [4] 21.1% | [5] 3.75% | [6] 10.7%

Cc1noc(NS(=O)(=O)c2ccc(NC(=S)/N=C/C(C(=O)c3ccccc3)=C(\O)c3ccccc3)cc2)c1C
inactive: [1] 10.7% | [2] 0.55% | [3] 18.7% | [4] -7.4% | [5] -5.15% | [6] 13.7%

O=C1NC(c2ccccc2)C1N(Cc1ccccc1)Cc1ccccc1 (stereo unspecified)
inactive: [1] 21.3% | [2] 0.55% | [3] 22.2% | [4] 11.4% | [5] 12.8% | [6] 9.8%

CC(O)C(O)C(O)C(=O)C=O (stereo unspecified)
inactive: [1] 5.8% | [2] 29.1% | [3] 6.1% | [4] 14.2% | [5] -25.4% | [6] 10.4%

CC(=O)/C(N=Nc1ccccc1SCCC#N)=C(\C)O
inactive: [1] 12.2% | [2] -2.55% | [3] -8.1% | [4] -28.6% | [5] 9.15% | [6] 1.5%

CCCCN(CCCC)C1=Nc2ccccc2-n2c(nnc2C(=O)OCC)C1
inactive: [1] 24.4% | [2] 44.5% | [3] 22.9% | [4] 15.2% | [5] 52% | [6] 50.4%

CCOC(=O)C(Cc1ccccc1C)(NC(C)=O)C(=O)OCC
inactive: [1] 6.65% | [2] -0.25% | [3] 7.35% | [4] 4.1% | [5] 1.4% | [6] -11.2%

O=S1c2ccccc2Sc2ccccc21
inactive: [1] 2.65% | [2] -8.4% | [3] -5.05% | [4] 1.6% | [5] -2% | [6] -2.25%

COc1cc2c(cc1C/C=C/c1cc(OC)c(OC)c(OC)c1)OCO2
inactive: [1] -1.95% | [2] -3.1% | [3] 22.8% | [4] -1.65% | [5] 8.55% | [6] 12.2%

Cc1cc(C)[n+](C)c(/C=C\c2ccc(Cl)cc2)n1
inactive: [1] 7.3% | [2] -6.95% | [3] 10.8% | [4] 3% | [5] -4.45% | [6] 12.9%

CCCn1cc2c(=O)[nH]c(SC)nc2n1
inactive: [1] -4.95% | [2] -20.8% | [3] -1.35% | [4] -13.1% | [5] -12.7% | [6] 10.8%

CC(C)(C)/C=C/N1N=NC(c2ccccc2)(c2ccccc2)C1=O
inactive: [1] 32.6% | [2] 19% | [3] 23.1% | [4] -13.2% | [5] 22.1% | [6] 26.7%

Cc1ccc(S(=O)c2ccccc2[N+](=O)[O-])cc1 (stereo unspecified)
inactive: [1] 4.85% | [2] 9.45% | [3] 1.7% | [4] 22% | [5] -0.6% | [6] -2%

O=C1CCC(=O)C(C(=O)CCC(=O)Nc2cccc(Cl)c2)C1 (stereo unspecified)
inactive: [1] -20.6% | [2] -6.5% | [3] -11.7% | [4] 19.8% | [5] 11.9% | [6] -4.9%

CCOC(=O)C1=C(C)N(NC(N)=O)C2(N)N(NC(N)=O)C(C)=C(C(=O)OCC)C12C#N (stereo unspecified)
inactive: [1] -6.95% | [2] 21.9% | [3] 17.6% | [4] 4.3% | [5] 10.6% | [6] -12.1%

C=CCNC(=S)Nc1cccc(O)c1
inactive: [1] -8.05% | [2] -11.6% | [3] -11.6% | [4] -31.8% | [5] -10.9% | [6] -2.55%

CC1(C)CCc2c(cc3c(c2O)CCC(C)(C)O3)O1
inactive: [1] 4.6% | [2] 7.6% | [3] -10.7% | [4] 12.9% | [5] 9.05% | [6] 8.45%

NCS(=O)(=O)O
inactive: [1] -12.8% | [2] -23.1% | [3] -18.9% | [4] 9.5% | [5] -24.2% | [6] -26.1%

O=C(c1ccc([N+](=O)[O-])cc1)c1cc2ccccc2oc1=O
inactive: [1] -12.1% | [2] -8.5% | [3] -9.85% | [4] -73% | [5] -18.4% | [6] -9%

COc1cc(O)c2c(=O)c(O)c(-c3ccc(O)c(O)c3)oc2c1
inactive: [1] 3.15% | [2] -24.1% | [3] 13.7% | [4] 9.05% | [5] -11.8% | [6] -10.6%

CCn1c(=O)c2c3cc(OC(C)=O)ccc3oc2c2ccc(OC(C)=O)cc21
inactive: [1] -23.3% | [2] -24.4% | [3] -6.8% | [4] 10.3% | [5] 12.9% | [6] -4.75%

CCN(CC)CCOc1ccc(Cc2nc3c([nH]2)c(=O)n(C)c(=O)n3C)cc1
inactive: [1] 21.6% | [2] 2.85% | [3] 14.2% | [4] 34.5% | [5] 5.1% | [6] 11.3%

Cc1ccc(S(=O)(=O)CC(O)(C(C)C)C(C)C)cc1
inactive: [1] -19% | [2] -8.6% | [3] -14.2% | [4] 12.8% | [5] 16.6% | [6] -17.4%

— PubChem BioAssay (NCI)
